Screening data (PubChem BioAssay)
A selection: hits, their analogues and other compounds. The true share with any hit is near 3.9%.
Tb PFK block: T. brucei PFK enzyme inhibition; 0.17% of 330,000 active; T. brucei PFK, ADP-Glo luminescence; Potency, µM (doses to about 57.5 µM), for inactives: top-dose activity, negative = inhibition, actives largely listed as inhibitors; AID 485367; O15648;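 further: 0% = uninhibited 1x PFK enzyme wells and -100% = no-enzyme wells; nearly all actives have a fitted effect of over 60% in size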
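Compounds were pin-transferred as a titration series up to 57 uM into substrate buffer (0.5 mM F6P, 0.1 mM ATP, pH 8.0), then 1.25 nM PFK was added and reactions ran 45 min before ADP-Glo detection.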
BRCA1 expr act: activators of BRCA1 expression | 1.1% of 380,000 active | AID 624202 | MCF7-BRCA1-FFLuc reporter, luminescence, 48 h; response scale: scaled: vehicle 0%, 10 µM genistein 100% | Potency, µM (series often up to 46.1 µM), for inactives: top-dose activation, actives largely listed as activators; further: nearly all actives have a fitted effect of over 80% in size
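MCF7-BRCA1-FFLuc, 2000 cells/well; 2 h attach, 37 °C/5% CO2; compound 48 h; luciferase substrate 15 min; luminescence end-point. Norm. to genistein 10 microM max activation and DMSO; concentration-response curves fitted.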
PLK1 PBD inh: PLK1 (human) polo-box domain binding inhibition | P53350 | Plk1 PBD binding of FITC phosphopeptide, fluorescence polarization | Potency, µM, for the others: max response, negative = inhibition, hits mostly inhibitors | 2.8% of 360,000 active; further: series mostly up to about 57 µM; on the % scale 0 is the no-effect control and ±100 the full control effect; nearly all actives have a fitted effect of over 65% in size
VDR inh: inhibitors of human vitamin D receptor. 0.93% of 400,000 active. P11473. VDR-SRC2-3 peptide fluorescence polarization, 2 h. Potency, µM, without a hit: max response, negative = inhibition, usual class: inhibitors; further: on the % scale 0 is the no-effect control and ±100 the full control effect
Target sequence (P11473 whole entry, looked up): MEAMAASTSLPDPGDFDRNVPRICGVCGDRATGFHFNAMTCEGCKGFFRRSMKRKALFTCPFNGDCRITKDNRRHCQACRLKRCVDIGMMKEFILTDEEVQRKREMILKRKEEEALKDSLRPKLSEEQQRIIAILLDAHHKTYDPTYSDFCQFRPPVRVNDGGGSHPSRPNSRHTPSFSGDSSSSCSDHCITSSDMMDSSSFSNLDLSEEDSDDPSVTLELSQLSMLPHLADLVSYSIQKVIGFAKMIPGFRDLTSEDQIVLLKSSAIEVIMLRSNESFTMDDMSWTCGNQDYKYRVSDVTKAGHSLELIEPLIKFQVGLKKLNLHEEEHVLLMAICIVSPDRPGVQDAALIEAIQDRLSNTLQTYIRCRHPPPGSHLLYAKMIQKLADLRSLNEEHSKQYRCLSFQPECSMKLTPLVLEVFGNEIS
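Reagent solutions, kept cold and dark, are dispensed first; compounds are then pinned in at 23 nl, plates briefly spun, and incubated 2 h at ambient temperature. Inhibition of VDR–SRC2-3 peptide binding is read by fluorescence polarization.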
An asterisk follows results filed as active. The call rests on the fitted dose curve; in most records, active means well fitted curve in the direction sought with a large enough effect; inconclusive means small, poorly fitted or top-dose-only effect, or another doubt; inactive means no such curve, though single readings can be large; an effect the other way counts as inactive or inconclusive. Potency means the concentration at half of the fitted maximal effect.

Results for Cc1ccc(N(C)S(=O)(=O)c2c[nH]c3ccc([N+](=O)[O-])cc23)cc1 ?
Tb PFK block: 1%; BRCA1 expr act: 3%; PLK1 PBD inh: 1%; VDR inh: 0%

How did Nc1sccc1C(=O)c1ccc(Cl)cc1 do in these assays?
Tb PFK block: -10%; BRCA1 expr act: 6.3µM*; PLK1 PBD inh: -11%; VDR inh: -4%

What do the screens show for `CCOC(=O)N1CC=C2C(C#N)=C(N)C(C#N)(C#N)[C@H](c3ccc(OCC)c(OCC)c3)[C@H]2C1`?
Tb PFK block: 1%; BRCA1 expr act: -33%; PLK1 PBD inh: -4%; VDR inh: -4%

How did CCn1c(N)c(C(=O)NCCOC)sc1=S do in these assays?
Tb PFK block: -2%; BRCA1 expr act: -1%; PLK1 PBD inh: 27µM*; VDR inh: -10%

What do the screens show for `CCOC(=O)c1ccc(NS(=O)(=O)c2ccc3oc(=O)[nH]c3c2)cc1`?
Tb PFK block: 1%; BRCA1 expr act: -4%; PLK1 PBD inh: -3%; VDR inh: inconclusive

Results for COc1ccc(CCNC(=O)c2ccn[nH]2)cc1OC ?
Tb PFK block: 2%; BRCA1 expr act: 77%; PLK1 PBD inh: 3µM*; VDR inh: -25%

Results for COc1cc(C(=O)N2CCC(c3nc4ccccc4o3)CC2)cc(OC)c1OC ?
VDR inh: 6%

How did O=C(NNc1ccccc1[N+](=O)[O-])Nc1ccc(F)cc1F do in these assays?
Tb PFK block: 0%; BRCA1 expr act: -24%; PLK1 PBD inh: -24%; VDR inh: -26%

Results for O=C(Nc1ccc2nccnc2c1)Nc1ccccc1Cl ?
Tb PFK block: 8%; BRCA1 expr act: 10µM*; PLK1 PBD inh: 24µM*; VDR inh: inconclusive

How did CC(=O)Nc1ccc(S(=O)(=O)Nc2nnc(CC(C)(C)C)s2)cc1 do in these assays?
Tb PFK block: 0%; BRCA1 expr act: -11%; PLK1 PBD inh: 27µM*; VDR inh: inconclusive

How did NC(=O)NC(=O)COC(=O)CCCSc1nc2ccccc2s1 do in these assays?
Tb PFK block: -3%; BRCA1 expr act: -23%; PLK1 PBD inh: 21µM*; VDR inh: -1%

Results for Cc1c(C(=O)NCc2c(F)cc(F)cc2F)oc2ccc(S(=O)(=O)N3CCOCC3)cc12 ?
Tb PFK block: -4%; BRCA1 expr act: -25%; PLK1 PBD inh: 19µM*; VDR inh: inconclusive

How did COc1cccc(/C=N/n2c(N)nc3ccccc32)c1OC do in these assays?
Tb PFK block: 0%; BRCA1 expr act: 10µM*; PLK1 PBD inh: -5%; VDR inh: -5%

How did COCCCNC(=S)NNC(=O)c1ccc(C(C)(C)C)cc1 do in these assays?
Tb PFK block: 1%; BRCA1 expr act: -11%; PLK1 PBD inh: 7%; VDR inh: 0%

What do the screens show for `COc1cc(O)c2c(=O)c(-c3ccc(O[C@@H]4O[C@H](CO)[C@@H](O)[C@H](O)[C@H]4O)cc3)coc2c1`?
Tb PFK block: 0%; BRCA1 expr act: 2µM*; PLK1 PBD inh: -8%; VDR inh: -13%

What do the screens show for `Cc1cc(Nc2ccc(Cl)cc2)nc(N)n1`?
Tb PFK block: 5%; BRCA1 expr act: 86%; PLK1 PBD inh: -1%; VDR inh: -10%

How did CCOC(=O)c1cccc(NC(=O)C2CCN(S(=O)(=O)c3c(C)noc3/C=C/c3ccc(C)cc3)CC2)c1 do in these assays?
BRCA1 expr act: -18%; VDR inh: 25%

Results for CN(CCc1ccccc1)C(=O)c1cc(COc2ccc(F)cc2Cl)on1 ?
Tb PFK block: 1%; BRCA1 expr act: 13µM*; PLK1 PBD inh: -9%; VDR inh: -8%

How did CCn1nc(C(=O)OCC(=O)NC(C)C)c2ccccc2c1=O do in these assays?
Tb PFK block: -1%; BRCA1 expr act: 0%; PLK1 PBD inh: 19µM*; VDR inh: inconclusive

Results for O=c1cccccc1NN=C1CCCCC1 ?
Tb PFK block: -5%; BRCA1 expr act: 14%; PLK1 PBD inh: -14%; VDR inh: 4%

How did O=C(NCCc1ccccc1)Nc1ccc(Cl)cc1 do in these assays?
Tb PFK block: -4%; BRCA1 expr act: 5µM*; PLK1 PBD inh: -5%; VDR inh: -10%

How did CCOc1ccccc1OCc1nn2c(COc3ccccc3)nnc2s1 do in these assays?
Tb PFK block: -1%; BRCA1 expr act: -24%; PLK1 PBD inh: 4.7µM*; VDR inh: 32µM*

What do the screens show for `C=C(Cl)COc1ccc2c(CC)cc(=O)oc2c1`?
Tb PFK block: -2%; BRCA1 expr act: 27%; PLK1 PBD inh: -9%; VDR inh: -20%

What do the screens show for `Cc1cccc(NC(=O)Cn2cc(C(=O)C3CCCCC3)c3ccccc32)c1`?
VDR inh: 3%

What do the screens show for `CCOC(=O)c1c(NC(=S)NCC2CCCO2)sc(C)c1C` (centres undefined)?
Tb PFK block: -13%; BRCA1 expr act: -22%; PLK1 PBD inh: 12µM*; VDR inh: 89µM*

What do the screens show for `CCN(CC)C(=O)c1sc2nc(Cc3ccccc3)[nH]c(=O)c2c1C`?
Tb PFK block: 2%; BRCA1 expr act: 0%; PLK1 PBD inh: 30µM*; VDR inh: inconclusive

Results for O=C(Oc1ccc(Br)cc1C(=S)N1CCOCC1)c1ccc(F)cc1 ?
Tb PFK block: -17%; BRCA1 expr act: 1%; PLK1 PBD inh: 12µM*; VDR inh: 79µM*

What do the screens show for `N#Cc1c(NC(=O)c2cccc(S(=O)(=O)Nc3ccc(C(=O)O)cc3)c2)sc2c1CCCC2`?
Tb PFK block: 15%; BRCA1 expr act: -13%; PLK1 PBD inh: inconclusive; VDR inh: -7%

What do the screens show for `O=C(OCC(=O)N1CCOCC1)c1ccccc1Cc1ccccc1`?
Tb PFK block: 5%; BRCA1 expr act: 2µM*; PLK1 PBD inh: -3%; VDR inh: -17%

Results for CCCCNC(=O)CSc1nc(-c2ccc(OC)cc2)cc(C(F)(F)F)n1 ?
BRCA1 expr act: -12%; VDR inh: -15%

Results for CC1CCN(CC2CCN(C(=O)NCc3ccc(F)cc3)CC2)CC1 ?
VDR inh: 12%

How did Cc1cc(S(=O)(=O)C(CNC(=O)c2ccc(OC(C)C)cc2)c2cccs2)ccc1F (centres undefined) do in these assays?
VDR inh: 8%

What do the screens show for `Cc1ccc(N=N/C(=C\O)C(=O)c2ccc(Cl)cc2)cc1`?
Tb PFK block: 3%; BRCA1 expr act: -70%; PLK1 PBD inh: 24µM*; VDR inh: 3%

Results for COc1cc(CNCCNC(=O)c2nonc2N)ccc1OCc1ccc(Cl)nc1 ?
Tb PFK block: -1%; BRCA1 expr act: 3%; PLK1 PBD inh: 30µM*; VDR inh: -30%

What do the screens show for `COc1ccc(-n2[nH]c3c4c(ncc3c2=O)CCCCC4)cc1`?
VDR inh: 4%

What do the screens show for `CSc1nc(-c2ccco2)nn1S(=O)(=O)c1ccc(C)cc1`?
Tb PFK block: 0%; BRCA1 expr act: 0%; PLK1 PBD inh: inconclusive; VDR inh: inconclusive

How did Cn1cc(Cl)c(C(=O)Nc2nc3ccc(Cl)cc3s2)n1 do in these assays?
Tb PFK block: -2%; BRCA1 expr act: 13µM*; PLK1 PBD inh: 0%; VDR inh: -3%

How did Brc1ccc(-c2nnc(-c3ccco3)o2)cc1 do in these assays?
Tb PFK block: -7%; BRCA1 expr act: inconclusive; PLK1 PBD inh: -1%; VDR inh: 5%
